# Results published in ChEMBL document CHEMBL3988442, “University of Dundee, Small-Polar-MMV Screening Library” (2021).
# For some of these results: Entries with a potency or affinity are not part of this list.
# What was measured:
# Parameters in all cases: scale not given: direction of the effect not stated beside the values
# [1] = target: Protein translocase subunit SecA (Escherichia coli (strain K12)) (UniProt P10408); assay: Assay to Identify E. coli SecA ATPase Inhibitors; assay type: functional; settings: 30 µM
# [2] = target: T1, Ubiquitin-activating enzyme e1, putative (Leishmania donovani (strain BPK282A1)) (UniProt E9BSI1); assay: Leishmania donovani Ubiquitin Activating Enzyme (LdE1); assay type: functional; settings: 30 µM
# T1 sequence (whole entry): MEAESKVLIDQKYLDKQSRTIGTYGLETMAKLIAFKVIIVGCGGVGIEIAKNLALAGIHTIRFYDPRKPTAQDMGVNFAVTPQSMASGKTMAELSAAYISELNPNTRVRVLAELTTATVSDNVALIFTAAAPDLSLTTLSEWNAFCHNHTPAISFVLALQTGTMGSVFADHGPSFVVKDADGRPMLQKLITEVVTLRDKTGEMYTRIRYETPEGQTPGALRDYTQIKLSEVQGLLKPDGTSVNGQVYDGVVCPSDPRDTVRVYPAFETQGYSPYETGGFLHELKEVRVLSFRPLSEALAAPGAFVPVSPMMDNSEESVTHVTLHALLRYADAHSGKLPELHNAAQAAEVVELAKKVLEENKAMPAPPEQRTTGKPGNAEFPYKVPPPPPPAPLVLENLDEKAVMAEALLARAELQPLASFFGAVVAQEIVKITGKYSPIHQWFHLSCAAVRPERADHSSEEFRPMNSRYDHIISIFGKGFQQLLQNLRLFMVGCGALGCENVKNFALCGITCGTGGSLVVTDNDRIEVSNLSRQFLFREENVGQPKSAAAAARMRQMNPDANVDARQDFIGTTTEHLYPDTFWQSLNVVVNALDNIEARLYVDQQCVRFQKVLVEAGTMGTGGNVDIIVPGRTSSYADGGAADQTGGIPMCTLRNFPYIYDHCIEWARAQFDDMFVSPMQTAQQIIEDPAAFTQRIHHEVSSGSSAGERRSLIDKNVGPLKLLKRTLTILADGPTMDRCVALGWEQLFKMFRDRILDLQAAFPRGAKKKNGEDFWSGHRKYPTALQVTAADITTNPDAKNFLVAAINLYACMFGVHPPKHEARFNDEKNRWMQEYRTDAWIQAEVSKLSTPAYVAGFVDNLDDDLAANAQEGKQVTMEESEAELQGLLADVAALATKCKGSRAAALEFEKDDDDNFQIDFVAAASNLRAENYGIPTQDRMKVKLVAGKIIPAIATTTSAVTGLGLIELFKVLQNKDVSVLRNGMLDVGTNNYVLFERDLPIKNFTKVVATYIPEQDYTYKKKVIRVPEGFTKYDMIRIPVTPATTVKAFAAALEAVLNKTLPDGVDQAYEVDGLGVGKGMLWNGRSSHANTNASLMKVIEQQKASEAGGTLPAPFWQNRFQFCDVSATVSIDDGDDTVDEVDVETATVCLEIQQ
# [3] = target: AMP-activated protein kinase, AMPK (Homo sapiens) (UniProt P54646+O43741+P54619+Q9UGJ0+Q9Y478+Q13131+Q9UGI9); assay: AMP-dependent Kinase enzyme assay. An in vitro enzyme assay that detects ADP turnover that is directly proportional to AMPK activity. This uses naive AMPK that is activated during the assay with MK-8722; assay type: functional; settings: 30 µM
# [4] = target: Sialic acid-binding Ig-like lectin 9 (Homo sapiens) (UniProt Q9Y336); assay: Hs-Siglec9 ALPHAscreen SOP 20170721; settings: 10 µM
# [5] = tested on: Trypanosoma cruzi; assay: Trypanosoma cruzi phosphomannomutase and mannose-1-phosphate guanylyltransferase assay; assay type: functional; settings: 10 µM
# [6] = target: T2, Arginase-2, mitochondrial (Homo sapiens) (UniProt P78540); assay: in vitro enzyme assay to detect the production of urea directly proportional to the activity of Arginase II; assay type: functional; settings: 33.3 µM; further: in the data most compounds retested in dose-response had high values
# T2 sequence (whole entry): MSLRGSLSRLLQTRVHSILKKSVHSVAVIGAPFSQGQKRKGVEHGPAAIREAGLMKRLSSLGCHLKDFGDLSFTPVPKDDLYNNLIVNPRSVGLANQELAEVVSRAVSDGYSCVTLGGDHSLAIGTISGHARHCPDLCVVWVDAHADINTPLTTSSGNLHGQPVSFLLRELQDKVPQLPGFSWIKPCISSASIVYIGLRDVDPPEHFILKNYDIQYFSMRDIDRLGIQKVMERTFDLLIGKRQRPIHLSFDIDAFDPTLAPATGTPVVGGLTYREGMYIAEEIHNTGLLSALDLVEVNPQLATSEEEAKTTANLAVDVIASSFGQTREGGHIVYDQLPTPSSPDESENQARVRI
# [7] = target: T3, Proteasome subunit beta (Trypanosoma cruzi) (UniProt O96673); assay: Trypanosoma cruzi proteasome chymotrypsin-like activity (TcProtChymo) assay.; further: in the data most compounds retested in dose-response had high values; assay type: functional; settings: 9.37 µM
# T3 sequence (whole entry): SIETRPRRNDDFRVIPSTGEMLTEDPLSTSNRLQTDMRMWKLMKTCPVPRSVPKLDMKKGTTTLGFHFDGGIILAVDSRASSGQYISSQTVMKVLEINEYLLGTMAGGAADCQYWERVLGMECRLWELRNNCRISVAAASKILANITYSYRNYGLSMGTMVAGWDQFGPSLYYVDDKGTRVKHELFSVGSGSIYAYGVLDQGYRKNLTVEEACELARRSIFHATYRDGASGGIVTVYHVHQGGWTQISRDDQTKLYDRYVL
# [8] = species: Homo sapiens; assay: To identify inhibition of the IFN signalling (Jak-Stat) pathway via expression of an eGFP reporter gene under the control of an IFN-stimulated response element (ISRE) containing MxA promoter.; assay type: functional; settings: 30 µM
# [9] = target: T4, Tyrosyl-tRNA synthetase, putative (Trypanosoma cruzi (strain CL Brener)) (UniProt Q4DSP6); assay: Trypanosoma cruzi tyrosyl tRNA synthetase (TcYRS) _High Tyrosine SOP; assay type: functional; settings: 30 µM; further: in the data most compounds retested in dose-response had high values
# T4 sequence (whole entry): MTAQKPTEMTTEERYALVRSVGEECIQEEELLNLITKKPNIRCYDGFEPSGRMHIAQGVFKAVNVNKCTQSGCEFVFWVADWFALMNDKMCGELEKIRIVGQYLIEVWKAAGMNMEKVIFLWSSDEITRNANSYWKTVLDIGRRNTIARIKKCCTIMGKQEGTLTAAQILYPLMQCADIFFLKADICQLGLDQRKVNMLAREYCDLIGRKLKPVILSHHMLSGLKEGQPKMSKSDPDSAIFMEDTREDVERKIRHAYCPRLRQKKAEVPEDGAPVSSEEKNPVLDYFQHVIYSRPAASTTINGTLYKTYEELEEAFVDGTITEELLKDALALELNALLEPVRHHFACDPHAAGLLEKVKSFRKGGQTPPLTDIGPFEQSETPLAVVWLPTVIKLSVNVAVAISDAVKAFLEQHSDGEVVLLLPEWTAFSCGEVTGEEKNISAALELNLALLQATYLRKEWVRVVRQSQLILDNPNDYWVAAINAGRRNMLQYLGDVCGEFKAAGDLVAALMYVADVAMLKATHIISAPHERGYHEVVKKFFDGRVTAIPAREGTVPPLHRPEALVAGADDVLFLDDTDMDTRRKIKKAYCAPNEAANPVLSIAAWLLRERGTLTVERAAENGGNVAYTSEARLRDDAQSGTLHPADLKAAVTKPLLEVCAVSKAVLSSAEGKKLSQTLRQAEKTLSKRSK
# [10] = target: T4, Tyrosyl-tRNA synthetase, putative (Trypanosoma cruzi (strain CL Brener)); assay: Trypanosoma cruzi tyrosyl tRNA synthetase (TcYRS) SOP; assay type: functional; settings: 30 µM
# [11] = target: Chromo domain-containing protein 1 (Saccharomyces cerevisiae (strain ATCC 204508 / S288c) (Baker's yeast)) (UniProt P32657); assay: ScCHD-1 Enzyme Inhibition Assay; assay type: functional; settings: 30 µM; further: in the data most compounds retested in dose-response had high values
# Chromo domain-containing protein 1 (Saccharomyces cerevisiae (strain ATCC 204508 / S288c) (Baker's yeast)), sequence (P32657 whole entry, the tested form may be a part): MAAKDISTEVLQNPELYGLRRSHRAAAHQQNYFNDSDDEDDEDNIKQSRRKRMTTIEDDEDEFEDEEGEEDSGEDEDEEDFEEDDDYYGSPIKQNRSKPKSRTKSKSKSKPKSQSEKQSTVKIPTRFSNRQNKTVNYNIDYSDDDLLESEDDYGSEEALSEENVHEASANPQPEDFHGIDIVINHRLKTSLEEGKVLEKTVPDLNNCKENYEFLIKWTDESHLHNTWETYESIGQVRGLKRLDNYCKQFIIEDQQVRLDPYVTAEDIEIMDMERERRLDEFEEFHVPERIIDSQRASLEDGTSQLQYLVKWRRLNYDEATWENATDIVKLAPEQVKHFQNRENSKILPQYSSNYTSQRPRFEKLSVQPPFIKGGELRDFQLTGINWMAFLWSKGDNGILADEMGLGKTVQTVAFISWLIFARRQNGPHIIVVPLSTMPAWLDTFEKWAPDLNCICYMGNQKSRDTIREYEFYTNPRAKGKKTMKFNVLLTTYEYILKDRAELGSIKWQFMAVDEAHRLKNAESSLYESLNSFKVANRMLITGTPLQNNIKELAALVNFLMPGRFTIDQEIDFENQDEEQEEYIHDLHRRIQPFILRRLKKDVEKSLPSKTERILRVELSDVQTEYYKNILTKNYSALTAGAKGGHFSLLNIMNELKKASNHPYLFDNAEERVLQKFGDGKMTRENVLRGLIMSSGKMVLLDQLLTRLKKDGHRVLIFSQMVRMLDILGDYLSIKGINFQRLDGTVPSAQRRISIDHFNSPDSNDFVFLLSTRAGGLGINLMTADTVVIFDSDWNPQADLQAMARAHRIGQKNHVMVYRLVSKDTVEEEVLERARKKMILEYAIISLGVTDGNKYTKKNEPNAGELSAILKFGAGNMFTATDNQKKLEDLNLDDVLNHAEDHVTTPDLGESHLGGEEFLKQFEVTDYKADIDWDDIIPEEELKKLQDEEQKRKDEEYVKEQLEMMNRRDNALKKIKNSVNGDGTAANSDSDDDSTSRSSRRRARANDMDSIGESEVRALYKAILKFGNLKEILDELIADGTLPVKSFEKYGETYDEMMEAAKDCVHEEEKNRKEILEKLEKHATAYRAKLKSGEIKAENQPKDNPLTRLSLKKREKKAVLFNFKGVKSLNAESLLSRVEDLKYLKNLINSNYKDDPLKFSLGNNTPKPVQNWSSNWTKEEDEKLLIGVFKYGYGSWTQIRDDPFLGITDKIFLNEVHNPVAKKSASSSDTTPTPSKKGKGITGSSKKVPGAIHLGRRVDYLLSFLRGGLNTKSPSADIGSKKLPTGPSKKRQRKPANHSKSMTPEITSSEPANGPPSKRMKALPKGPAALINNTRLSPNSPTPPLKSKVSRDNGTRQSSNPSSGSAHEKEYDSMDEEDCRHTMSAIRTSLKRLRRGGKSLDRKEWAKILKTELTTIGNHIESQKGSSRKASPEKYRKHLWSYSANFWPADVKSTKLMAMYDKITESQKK
# Sialic acid-binding Ig-like lectin 9 (Homo sapiens), sequence (Q9Y336 whole entry): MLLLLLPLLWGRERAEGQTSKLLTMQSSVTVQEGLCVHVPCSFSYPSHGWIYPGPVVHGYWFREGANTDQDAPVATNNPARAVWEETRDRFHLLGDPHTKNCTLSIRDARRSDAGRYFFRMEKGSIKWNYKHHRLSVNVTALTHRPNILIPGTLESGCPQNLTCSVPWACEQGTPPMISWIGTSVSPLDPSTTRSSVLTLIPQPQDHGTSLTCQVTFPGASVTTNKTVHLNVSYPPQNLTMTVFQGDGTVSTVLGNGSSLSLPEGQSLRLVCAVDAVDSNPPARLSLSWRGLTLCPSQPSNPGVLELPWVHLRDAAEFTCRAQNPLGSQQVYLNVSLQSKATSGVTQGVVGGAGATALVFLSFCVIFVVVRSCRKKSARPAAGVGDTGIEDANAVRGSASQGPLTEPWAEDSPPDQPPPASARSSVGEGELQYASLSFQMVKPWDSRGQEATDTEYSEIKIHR
# Protein translocase subunit SecA (Escherichia coli (strain K12)), sequence (P10408 whole entry): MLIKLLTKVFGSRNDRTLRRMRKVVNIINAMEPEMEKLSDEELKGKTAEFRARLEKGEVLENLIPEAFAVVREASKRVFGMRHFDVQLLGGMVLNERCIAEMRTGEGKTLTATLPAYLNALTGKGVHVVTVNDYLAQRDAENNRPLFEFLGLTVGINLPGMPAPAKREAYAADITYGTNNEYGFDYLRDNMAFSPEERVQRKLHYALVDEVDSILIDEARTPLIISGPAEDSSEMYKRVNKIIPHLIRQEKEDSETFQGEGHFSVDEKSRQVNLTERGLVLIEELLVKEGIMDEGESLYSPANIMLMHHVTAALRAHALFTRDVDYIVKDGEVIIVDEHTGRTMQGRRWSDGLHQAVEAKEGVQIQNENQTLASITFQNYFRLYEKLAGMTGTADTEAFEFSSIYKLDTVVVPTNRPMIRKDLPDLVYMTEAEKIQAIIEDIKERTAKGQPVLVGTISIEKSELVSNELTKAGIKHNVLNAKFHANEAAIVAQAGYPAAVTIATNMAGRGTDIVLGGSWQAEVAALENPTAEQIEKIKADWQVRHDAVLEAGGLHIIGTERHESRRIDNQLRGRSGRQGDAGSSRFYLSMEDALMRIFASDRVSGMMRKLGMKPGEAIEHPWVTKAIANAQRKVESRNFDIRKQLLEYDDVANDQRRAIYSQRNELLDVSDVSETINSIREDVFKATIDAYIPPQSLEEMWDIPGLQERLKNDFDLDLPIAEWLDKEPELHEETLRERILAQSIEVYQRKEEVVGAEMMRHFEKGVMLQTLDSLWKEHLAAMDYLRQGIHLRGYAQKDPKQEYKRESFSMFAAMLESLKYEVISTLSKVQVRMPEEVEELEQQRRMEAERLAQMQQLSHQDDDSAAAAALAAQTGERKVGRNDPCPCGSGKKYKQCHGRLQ
SMILES,Percent Effect [1] [%],Percent Effect [2] [%],Percent Effect [3] [%],Percent Effect [4] [%],Percent Effect [5] [%],Percent Effect [6] [%],Percent Effect [7] [%],Percent Effect [8] [%],Percent Effect [9] [%],Percent Effect [10] [%],Percent Effect [11] [%]
COCCN(Cc1nc2c(cnn2C)c(=O)[nH]1)Cc1ccco1,-2.48,16.2,-7.78,-3.6,-4.43,5.61,12.6,4.47,9.36,18.5,-4.09
CCN(C(=O)COC)C(c1cccnc1)c1ccc2c(c1)CCO2 (stereo unspecified),2.93,2.74,0.259,5.98,-8.13,-1.2,19.8,5.88,9.38,11.1,-1.24
O=C(Nc1nccs1)N1CCCC(N2CCNC2=O)C1 (stereo unspecified),-3.07,11,7.04,15.8,0.196,17.3,21.1,2.14,4.3,22.5,-6.39
COCCO[C@@H]1CCN(C(=O)c2ccc(C)o2)[C@@H]1Cc1cnn(C)c1,-5.35,-2.7,-1.64,-4.98,-2.54,-2.08,7.69,-13,0.99,-1.22,4.49
CC(CNC(=O)Nc1cn[nH]c1)N1CCOCC1 (stereo unspecified),-0.592,13,1.69,-6.2,-3.04,6.53,15.9,25,7.62,18.8,-18.5
Cc1ccc(CNC(=O)CN2CCN(CC(O)c3ccco3)CC2)cc1 (stereo unspecified),-2.27,20.8,-4.52,-0.747,0.0986,-1.94,9.4,7.63,4.23,24.4,-10.3
Cc1cccc(CN2CCc3c(nc(N4CCCCC4C)[nH]c3=O)C2)n1 (stereo unspecified),-3.88,4.05,13,7.92,-3.36,0.232,9.36,13.8,7.53,9.09,2.2
O=C(CCc1ccccc1)C1CCCN(C(=O)c2ncc(F)cc2F)C1 (stereo unspecified),-4.95,5.48,0.372,-8.02,-1.18,2.73,9.94,2.79,5.38,10,-1.5
CO[C@H]1CO[C@@]2(CCCN(C(=O)C3=CCCCC3)C2)C1,-5.62,13.3,1.22,-1.82,1.35,-47.5,8.03,0.996,3.12,2.5,-8
Cc1cccc(-c2nc(CN3CCCCC3Cn3cncn3)no2)c1 (stereo unspecified),-1.65,-5.26,5.98,4.13,3.19,3.45,2.34,-0.995,7.35,0,6.07
CCc1ccc(CN2C[C@@H]3OCCN(c4ccnc(N(C)C)n4)[C@@H]3C2)o1,-1.43,5.48,-0.72,13.7,1.98,-13.6,7.28,82.1,5.21,-3.7,-4.54
